MEKK2mut PB1 HTS: MEK5 binding signal on mutant MEKK2 PB1, primary screen, biochemical, multiplex bead flow cytometry, Alexa488-MEK5; actives 0.35% (n = 290,000); AID 1530, 2009; Alexa488-MEK5 binding to MEKK2 mutant; percent response, % at 10 µM; in the data active = percent response above about 24%, passing the limit was not always enough
GRK2 aptamer HTS: compounds blocking aptamer binding on GRK2 – biochemical, human GRK2, bead flow cytometry, HTS, primary screen. FAM-aptamer displacement from GRK2. AID 488847, 2010. inhibition of aptamer binding, % at 10 µM. actives 0.59% (n = 330,000);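 active = inhibition of aptamer binding above 40%, roughly 3 SD of noise, on plates passing a quality check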;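 also: median bead fluorescence of bound FAM aptamer so fluorescent compounds give negative values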
Target sequence (P25098 whole entry, looked up): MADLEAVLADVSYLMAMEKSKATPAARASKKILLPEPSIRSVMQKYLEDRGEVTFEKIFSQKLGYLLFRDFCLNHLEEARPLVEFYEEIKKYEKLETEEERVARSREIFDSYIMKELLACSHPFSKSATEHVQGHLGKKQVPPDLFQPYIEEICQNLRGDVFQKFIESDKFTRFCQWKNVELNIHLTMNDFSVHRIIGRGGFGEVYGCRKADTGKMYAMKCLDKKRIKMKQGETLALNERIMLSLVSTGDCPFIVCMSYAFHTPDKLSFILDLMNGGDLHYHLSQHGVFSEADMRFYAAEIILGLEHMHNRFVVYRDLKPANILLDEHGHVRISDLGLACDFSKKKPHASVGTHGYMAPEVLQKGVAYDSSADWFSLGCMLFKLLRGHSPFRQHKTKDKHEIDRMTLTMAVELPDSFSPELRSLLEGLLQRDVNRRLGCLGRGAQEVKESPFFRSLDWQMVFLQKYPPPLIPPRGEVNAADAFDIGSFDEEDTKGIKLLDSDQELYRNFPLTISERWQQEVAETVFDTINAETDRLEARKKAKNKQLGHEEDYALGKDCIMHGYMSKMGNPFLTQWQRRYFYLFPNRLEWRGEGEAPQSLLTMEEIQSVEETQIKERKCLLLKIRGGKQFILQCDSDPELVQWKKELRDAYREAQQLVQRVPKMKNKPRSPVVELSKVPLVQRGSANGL
MEKK2 WT-MEK5: modulators of MEK5 binding to wildtype MEKK2, primary screen, biochemical, multiplex bead flow cytometry, Alexa488-MEK5 | Mitogen-activated protein kinase kinase kinase 2 (Homo sapiens), Q9Y2U5 | Alexa488-MEK5 binding to MEKK2 WT; actives lie on both sides | binding response (% of control), % at 10 µM | actives 1.1% (n = 290,000); in the data active = binding response below about 67% or above about 130%
MEKK3 PB1 HTS: modulators of MEKK3-MEK5 PB1 binding, primary screen, biochemical, wildtype MEKK3, multiplex bead flow cytometry, Alexa488-MEK5. actives 1.4% (n = 290,000). bead-based flow cytometry, Alexa488-MEK5 binding to MEKK3; actives lie on both sides; 0 = blocked by unlabeled MEK5, 100 = vehicle. Mitogen-activated protein kinase kinase kinase 3 (Homo sapiens), Q99759. binding response (% of control), % at 10 µM. AID 1529, 2009;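 active = binding response more than 3 SD above or below the average of its plate-row segment, actives on both sides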;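 also: Alexa488 bead fluorescence after subtracting the streptavidin-only scavenger bead signal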
MEKK2wt confirm: modulators of MEK5 binding to wildtype MEKK2, confirmation, biochemical, single concentration, multiplex bead flow cytometry; shares compounds with MEKK3 PB1 HTS; Alexa488-MEK5 binding to MEKK2 WT; actives lie on both sides; binding response (% of control), % at 10 µM; actives 2.4% (n = 5,900); AID 1892, 2009; in the data active = binding response below about 16% or above about 210%; inactive = in between
MEKK2mut-MEK5: mutant MEKK2 PB1-MEK5 binding signal retest – biochemical, single concentration, multiplex bead flow cytometry, confirmation; shares compounds with MEKK3 PB1 HTS; Alexa488-MEK5 binding to MEKK2 mutant; percent response, % at 10 µM; actives 2% (n = 5,900); AID 1893, 2009; in the data active = percent response mostly above about 71%, no sharp cut-off; inactive = mostly below about 38%;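 also: higher means compound restores mutant binding toward wildtype level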
MEKK3-MEK5 inh: MEKK3 wild-type PB1 binding to MEK5, inhibitors, confirmation, biochemical, bead multiplex flow cytometry, single concentration, wildtype; Alexa488-MEK5 binding to MEKK3; hits give low values; binding response (% of control), % at 10 µM; shares compounds with MEKK3 PB1 HTS; actives 1.8% (n = 5,900);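 active = binding response below 72% of control, or above a set upper limit, though filed actives all read lower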;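 also: lower values mean stronger disruption of MEK5 binding to MEKK3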
Large screens that a line does not name were inactive (follow-up assays come after a bar, where shown); [ ] = another dose, or the depositor's remark. Rows were chosen to be rich in hits. Some 2.5% of all compounds tested hit in one or more screens of this group.

CC[n+]1c(/C=C/c2ccc(OC)c(OC)c2)ccc2ccccc21	none
CCOc1cc(CNCCCN2CCOCC2)cc(Br)c1OCC(=O)Nc1cccc(C(F)(F)F)c1	MEKK2mut PB1 HTS 31, MEKK2 WT-MEK5 162 | MEKK2wt confirm inactive | MEKK2mut-MEK5 inactive | MEKK3-MEK5 inh inactive
O=C(/C(=N/N=C/c1ccc(O)c(O)c1O)c1ccccc1)c1ccccc1	MEKK3 PB1 HTS 136 | MEKK2wt confirm inactive | MEKK2mut-MEK5 inactive | MEKK3-MEK5 inh inactive
C[C@H](NS(=O)(=O)OCC(Cl)(Cl)Cl)C1CC1c1ccccc1 (stereo partly drawn)	none
COc1cc(NC(=O)Cn2nnc(-c3ccncc3)n2)cc(OC)c1	none
COc1ccc(CNC(=O)c2c(N)n(CCCN3CCOCC3)c3nc4ccccc4nc23)cc1	MEKK2 WT-MEK5 154 | MEKK2wt confirm inactive | MEKK2mut-MEK5 inactive | MEKK3-MEK5 inh inactive
CCN(Cc1ccccc1)S(=O)(=O)c1ccc(C(=O)N(CCCN(C)C)c2nc3cc4c(cc3s2)OCCO4)cc1	none (no result: MEKK2mut PB1 HTS, MEKK2 WT-MEK5, MEKK3 PB1 HTS)
COC(=O)c1cccc(N(C(=O)c2cnccn2)C(C(=O)NC2CCCCC2)c2cn(C)nc2C)c1 (stereo not drawn)	MEKK3 PB1 HTS 46.0[inhibitor] | MEKK2wt confirm inactive | MEKK2mut-MEK5 inactive | MEKK3-MEK5 inh inactive
CCOc1ccc(Cn2ccnc2)cc1[N+](=O)[O-]	MEKK3 PB1 HTS 129 | MEKK2wt confirm inactive | MEKK2mut-MEK5 inactive | MEKK3-MEK5 inh inactive
Cc1nn(CC(=O)O)c(C)c1[N+](=O)[O-]	none
Cc1ccc(NS(=O)(=O)c2cc([N+](=O)[O-])ccc2NNC(=S)Nc2cccc(Cl)c2)c(C)c1	MEKK3 PB1 HTS 136 | MEKK2wt confirm inactive | MEKK2mut-MEK5 inactive | MEKK3-MEK5 inh inactive
C#CCOCCOCCOCCNc1nc(N2CCN(C(=O)[C@H]([C@@H](C)CC)n3cc([C@@H](N)Cc4ccc(O)cc4)nn3)CC2)nc(N2CCN(C(=O)[C@H](Cc3ccc(O)cc3)n3cc([C@@H](N)CC(C)C)nn3)CC2)n1	MEKK2 WT-MEK5 181.0 | MEKK2wt confirm inactive | MEKK2mut-MEK5 inactive | MEKK3-MEK5 inh inactive
C#CCOCCOCCOCCNc1nc(N2CCN(C(=O)[C@H]([C@@H](C)CC)n3cc([C@@H](N)CO)nn3)CC2)nc(N2CCN(C(=O)[C@H](Cc3ccc(O)cc3)n3cc([C@@H](N)CC(C)C)nn3)CC2)n1	none
COc1ccc(N2C(=O)C3[C@@H](C2=O)C2(Cl)C(Cl)=C(Cl)C3(Cl)C2(OC)OC)cc1 (stereo partly drawn)	none
COc1ccc2cc3cc(C(=O)N4CC(C)CC(C)C4)oc3nc2c1 (stereo not drawn)	none
Cc1cnc(C(=O)Nc2ccccc2F)cn1	MEKK2 WT-MEK5 1.0[inhibitor], MEKK3 PB1 HTS 2.0[inhibitor] | MEKK2wt confirm inactive | MEKK2mut-MEK5 inactive | MEKK3-MEK5 inh inactive
C#CC1(NC(=O)NS(=O)(=O)c2ccc(C)cc2)CCCCC1	none
CC1CC(C)(C)CC2(C1)NC(=O)N(CC(=O)Nc1ccc3[nH]c(=O)[nH]c3c1)C2=O (stereo not drawn)	none (no result: MEKK2mut PB1 HTS, MEKK2 WT-MEK5, MEKK3 PB1 HTS)
C=CCOc1ccc(C2N3CC4(CC)CN2CC(CC)(C3)C4=O)cc1 (stereo not drawn)	MEKK3 PB1 HTS 82[inhibitor] | MEKK2wt confirm inactive | MEKK2mut-MEK5 inactive | MEKK3-MEK5 inh inactive
c1ccc(CCNc2ccnc3cc4ccccc4cc23)cc1	MEKK2mut PB1 HTS 97, MEKK2 WT-MEK5 210 (no result: GRK2 aptamer HTS) | MEKK2wt confirm inactive | MEKK2mut-MEK5 inactive | MEKK3-MEK5 inh inactive
CC(C)C(NS(=O)(=O)c1c(Cl)cccc1Cl)C(=O)OCC(=O)c1c[nH]c2ccccc12 (stereo not drawn)	MEKK2mut PB1 HTS 76, MEKK2 WT-MEK5 -2.0 | MEKK2wt confirm inactive | MEKK2mut-MEK5 inactive | MEKK3-MEK5 inh inactive
Cc1cc(C)c(OCCCCCNCCO)c(C)c1	MEKK2 WT-MEK5 22.0[inhibitor], MEKK3 PB1 HTS 12.0[inhibitor] | MEKK2wt confirm inactive | MEKK2mut-MEK5 inactive | MEKK3-MEK5 inh inactive
Cc1cc(C(=O)N(C)Cc2c(F)cccc2Cl)c2ccccc2n1	none
O=C(CSc1ccc(-c2ccco2)nn1)N1CCCCCC1	none
CC(C)Oc1ccc(NC(=O)CCC(=O)O)cc1	none
O=C1NN(c2ccccc2)C(=O)/C1=C/c1ccc(-c2ccc(Cl)c(C(=O)O)c2)o1	none (no result: GRK2 aptamer HTS)
Cc1ccc(C(=O)NCCCNCCCN(C)C)cn1	none
CCS(=O)(=O)c1ccc2oc(SCC(=O)c3ccco3)nc2c1	none
O=C(CSc1nc2nc3c(cc2c(=O)n1-c1ccccc1)CCCC3)Nc1ccccc1	MEKK3 PB1 HTS 131 | MEKK2wt confirm inactive | MEKK2mut-MEK5 inactive | MEKK3-MEK5 inh inactive
CCN(C(=O)CN1CCCCC1)C1(C)C(=O)c2ccccc2C1=O	MEKK3 PB1 HTS 140 | MEKK2wt confirm inactive | MEKK2mut-MEK5 inactive | MEKK3-MEK5 inh inactive
Cc1ccc(C)c(NC(=S)NNC(=O)c2csc(C)c2C)c1	MEKK2 WT-MEK5 2.0[inhibitor], MEKK3 PB1 HTS 2.0[inhibitor] | MEKK2wt confirm inactive | MEKK2mut-MEK5 inactive | MEKK3-MEK5 inh inactive
OC(COCC1COc2ccccc2O1)CN1CCN(c2ccccn2)CC1 (stereo not drawn)	MEKK2mut PB1 HTS 24 | MEKK2wt confirm inactive | MEKK2mut-MEK5 inactive | MEKK3-MEK5 inh inactive
N#CC1=C(N)NC(SCC(=O)Nc2ccccc2)=C(C#N)C12CCCC2	none
Cn1c(=O)n(CCCO)c(=O)c2c1nc1n2CCCN1Cc1ccccc1	none
CCc1ccc2nc(N(CCCN(C)C)C(=O)c3ccc(S(=O)(=O)N(C)C4CCCCC4)cc3)sc2c1	MEKK2mut PB1 HTS 51.0, MEKK2 WT-MEK5 210.0 | MEKK2wt confirm inactive | MEKK2mut-MEK5 inactive | MEKK3-MEK5 inh inactive
COc1ccccc1CCNC(=O)C1CCC(=O)N(C2CC2)C1 (stereo not drawn)	none
O=c1c2ccccc2cnn1Cc1cccc(Br)c1	none
COc1ccc(-n2nc3cc(C)c(NC(=O)c4cccnc4)cc3n2)cc1	none
CC(C)N1CCC2(CC1)N=C(c1ccc3c(c1)OCO3)CC(c1cc(Cl)ccc1O)N2 (stereo not drawn)	MEKK2mut PB1 HTS 26, MEKK2 WT-MEK5 138 | MEKK2wt confirm inactive | MEKK2mut-MEK5 inactive | MEKK3-MEK5 inh inactive
O=C(N/N=C/c1ccccc1)c1cc(=O)[nH]c2ccccc12	none
N#Cc1c(Nc2ccccc2)c(C=NCCN2CCOCC2)c[nH]c1=O	none
Fc1ccccc1OCCCCCN1CCCC1	none
Cc1ccc(OC(F)F)c(NC(=O)Nc2cccc(C(F)(F)F)c2)c1	MEKK2mut PB1 HTS 55, MEKK2 WT-MEK5 203 | MEKK2wt confirm inactive | MEKK2mut-MEK5 inactive | MEKK3-MEK5 inh inactive

Screening results: PubChem BioAssay, NMMLSC
